In PubChem BioAssay (EPA / NIEHS) one finds AC50 and outcome data, which are given here for 13 molecules.

Activity calls are given as the source filed them. The calls were made as follows: active = hit-call score of the fitted dose curve at least 0.9, where 1 is the maximum; inactive = score below 0.9.

The AC50 is the concentration giving half of the maximal activity seen.

Chain of rat CYP2A1, Cyp2a1 (gene 24894) (P11711 whole entry, looked up): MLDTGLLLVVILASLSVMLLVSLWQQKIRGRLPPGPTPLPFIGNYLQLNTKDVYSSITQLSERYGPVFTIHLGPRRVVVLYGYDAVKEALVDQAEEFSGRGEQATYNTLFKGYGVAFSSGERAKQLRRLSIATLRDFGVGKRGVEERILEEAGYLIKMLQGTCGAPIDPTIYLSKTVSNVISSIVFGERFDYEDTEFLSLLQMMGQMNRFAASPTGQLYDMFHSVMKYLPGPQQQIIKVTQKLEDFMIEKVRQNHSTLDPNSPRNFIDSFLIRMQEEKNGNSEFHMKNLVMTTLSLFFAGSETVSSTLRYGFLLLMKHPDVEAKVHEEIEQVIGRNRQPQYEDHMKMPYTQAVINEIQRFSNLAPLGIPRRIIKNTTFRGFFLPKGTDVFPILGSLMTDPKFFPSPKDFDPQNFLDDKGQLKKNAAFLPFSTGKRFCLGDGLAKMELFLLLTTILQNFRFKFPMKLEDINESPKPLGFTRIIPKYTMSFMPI

The test addresses rat CYP2A1, Cyp2a1 (gene 24894) (UniProt P11711). Kind of test: NVS_ADME_rCYP2A1: NovaScreen (NVS) CYP450-related Enzyme Activity (ADME) Assay for rat CYP2A1 (AID 2283114). How it is done: NVS_ADME_rCYP2A1 is a biochemical, single-readout assay that uses extracted gene-proteins in a cell-free assay. Measurements were taken 0.75 hour after chemical dosing in a 96-well plate.NVS_ADME_rCYP2A1 is one of one assay component(s) measured or calculated from the NVS_ADME_rCYP2A1 assay. It is designed to make measurements of enzyme activity, a form of enzyme reporter, as detected with fluorescence intensity signals by Fluorescence technology.Data from the assay component NVS_ADME_rCYP2A1 was analyzed into 1 assay endpoint. This assay endpoint, NVS_ADME_rCYP2A1, was analyzed in the positive analysis fitting direction relative to Acetonitrile as the negative control and baseline of activity. Using a type of enzyme reporter, loss-of-signal activity can be used to understand changes in the enzymatic activity as they relate to the gene Cyp2a1. Furthermore, this assay endpoint can be referred to as a primary readout, because this assay has produced multiple assay endpoints where this one serves a enzymatic activity function. To generalize the intended target to other relatable targets, this assay endpoint is annotated to the cyp intended target family, where the subfamily is xenobiotic metabolism.
Binding assays used specific radioligands (tritiated, iodinated) with non-radioactive competitive displacement ligands in agonist or antagonist protocols (as indicated) and various reference compounds and inhibitors to titrate specific binding to receptors and transporters. Most enzyme assays (CYPs, kinases, phosphatases, proteases, HDACs) used recombinant protein and specific substrates (fluorescence mostly, some colorimetric and radioactive) and inhibitors, followed by a biochemical separation of substrate and product. All assays for the biochemical HTS were initially run in duplicate at a single concentration (10 uM for CYP450 assays and 25 uM for all others). Assay-chemical combinations meeting a pre-defined threshold (e.g., 30% inhibition and other criteria defined below) were then run in singleton concentration-response format with maximum concentration of 20 uM for CYPs and 50 uM for all others. Each assay was run with positive and negative controls, and concurrent controls on every plate. The follow-up (secondary) screen tested active chemical-pairs in concentration series, as well as a few additional assays not tested in the primary screen, some selected negative inactives, and several cases re-run in the concentration series for confirmatory purposes.
For `C#CC(C)(C)NC(=O)c1cc(Cl)cc(Cl)c1`, the AC50 is 1.43 µM (active). On to `FC(F)C(F)(F)OCC(Cn1cncn1)c1ccc(Cl)cc1Cl` (stereo not drawn), for which the AC50 is 1.85 µM (active). As for `CCOC(=O)CC(SP(=O)(OC)OC)C(=O)OCC` (stereo not drawn), the outcome was inactive.

On to `CCC(=O)Nc1ccc(Cl)c(Cl)c1`, for which the half-maximal activity concentration (AC50) was 2.2 µM (active). With `CC1(C(=O)Nc2ccc(O)c(Cl)c2Cl)CCCCC1`, the concentration at half-maximal activity (AC50) is 1.8 µM (active).

Take `CSC1=N[C@@](C)(c2ccccc2)C(=O)N1Nc1ccccc1`: the half-maximal activity concentration (AC50) is 7.68 µM (active).

In the case of `CCCOCC(=Nc1ccc(Cl)cc1C(F)(F)F)n1ccnc1`, the half-maximal activity concentration (AC50) was 0.955 µM (active).

For the molecule `C=C(C)[C@H]1Cc2c(ccc3c2O[C@@H]2COc4cc(OC)c(OC)cc4[C@@H]2C3=O)O1`, the call was inactive. For the molecule `C[Si](Cn1cncn1)(c1ccc(F)cc1)c1ccc(F)cc1`, the AC50 is 1.39 µM (active). With `CCOP(=S)(OCC)Oc1ccc([N+](=O)[O-])cc1`, the AC50 was 5.89 µM (active). For `CCOP(=S)(OCC)Oc1ccc2c(C)c(Cl)c(=O)oc2c1`, the molecule was called inactive. Turning to `CC(C1CC1)C(O)(Cn1cncn1)c1ccc(Cl)cc1` (stereo not drawn), the concentration at half-maximal activity (AC50) was 4.58 µM (active).

Take `CN(C)C(=O)Nc1cccc(C(F)(F)F)c1`: the AC50 is 4.33 µM (active).
